Rows were chosen to be rich in hits. Some 3.8% of all compounds tested hit in one or more screens of this group.
NLRP3 yeast inh: NALP3 inflammasome inhibitors in reconstituted yeast, primary screen, luminescence, uHTS | Yeast reconstituted NLRP3/ASC/caspase-1, beta-gal luminescence, 24 h | inhibition, % at 10 µM | actives 0.39% (n = 330,000) | AID 2825, 2010;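 active means inhibition of 50% or more; inactive means inhibition below 50%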;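 further: plate controls were induced DMSO wells for no effect and uninduced yeast grown without galactose for full effect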
TIM10 inh: growth inhibitors of isogenic TIM10 control yeast, primary screen, counter-screen for tim10-1 yeast inhibitor project, luminescence, uHTS | S. cerevisiae TIM10 strain growth, BacTiter-Glo luminescence, 24 h | actives 1.4% (n = 330,000) | inhibition, % at 10 µM;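 active means inhibition of 40% or more at the single tested concentration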;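 further: wild-type TIM10 isogenic control strain grown at permissive 25 °C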
Yeast superoxide: reduction of superoxide in aged yeast, primary screen, HTS | S. cerevisiae aged cells, superoxide DHE fluorescence; active compounds read low | superoxide response (% of plate mean), % at 10 µM | actives 0.18% (n = 330,000) | AID 2690, 2010;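 active means superoxide response under a set limit, about three screen SD below normal, cut at about 65% in these data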;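 further: yeast aged for seven days with compound at 30 °C before DHE staining; 100% = average MFI of all compound-treated wells on the plate with controls excluded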
tim10-1 inh: growth inhibitors of tim10-1 mutant yeast, primary screen, luminescence, uHTS; S. cerevisiae tim10-1 ts strain growth, BacTiter-Glo, 24 h; inhibition, % at 20 µM; actives 2.2% (n = 330,000);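 active means inhibition of at least 40%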;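 further: mutant grown at 25 °C; 0% = DMSO wells with yeast and 100% = wells holding no yeast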
tim23-1 inh: growth inhibitors of tim23-1 mutant yeast, primary screen, luminescence, uHTS; AID 463212, 2010; actives 1.3% (n = 330,000); S. cerevisiae tim23-1 growth, BacTiter-Glo luminescence, 24 h; inhibition, % at 20 µM;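 active means growth inhibition of the mutant yeast at or above 50%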;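 further: temperature-sensitive mutant grown at 25 °C; plate controls were DMSO-treated mutant yeast for no effect and medium wells lacking yeast for full effect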
tim10-1 conf: growth inhibitors of tim10-1 mutant yeast, confirmation, single concentration, luminescence, S. cerevisiae; shares compounds with tim10-1 inh; S. cerevisiae tim10-1 ts strain growth, BacTiter-Glo, 24 h; inhibition, % at 20 µM; actives 56% (n = 7,400);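 active means inhibition of yeast growth at or above a set limit in either of two repeat tests at 20 µM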;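 further: tim10-1 mutant grown at permissive 25 °C to find synthetic lethal compounds; 0% = DMSO yeast wells and 100% = medium wells without yeast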
tim10 confirm: growth inhibitors of wild-type TIM10 yeast, confirmation, counter-screen for tim10-1 synthetic lethality project, single concentration, luminescence, S. cerevisiae. shares compounds with TIM10 inh. S. cerevisiae tim10 strain growth, BacTiter-Glo luminescence, 24 h. inhibition, % at 10 µM. actives 63% (n = 4,600). AID 463215, 2010;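 active means inhibition of yeast growth at or above a set limit in either of two replicates at 10 µM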;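 further: this counterscreen used the strain with wild-type TIM10; 0% = yeast with DMSO and 100% = medium wells lacking yeast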
Active calls of the source: *; . = no result shown.

SMILES	NLRP3 yeast inh	TIM10 inh	Yeast superoxide	tim10-1 inh	tim23-1 inh	tim10-1 conf	tim10 confirm
CCOC(=O)C(=NCCCN1CCOCC1)NNc1cccc(C(F)(F)F)c1	27	29	83	-36	-3	.	.
CCCCS(=O)(=O)/C=C\C=C/S(=O)(=O)CCCC	5	59*	93	70*	43	42*	61*
COC(CNC(=O)c1ccc(CS(=O)(=O)c2ccc(Br)cc2)o1)OC	6	-1	94	5	7	.	.
COc1ccc(-c2cc3ccccc3oc2=O)cc1NC(=O)c1ccc(Br)o1	-7	-2	118	-20	-25	.	.
C[C@@H]1CC=C[C@H]2[C@H]1C(=O)N(Cc1ccccc1)[C@H]2c1ccc(C(F)(F)F)cc1	10	-5	88	32	-16	.	.
COc1ccc2c(ccn2S(=O)(=O)c2ccccc2)c1	8	11	98	26	21	.	.
Cc1ccc(CN(C(=O)COc2ccc(C)c(C)c2)C2CCS(=O)(=O)C2)o1 (configuration not stated)	-1	8	110	33	24	.	.
COc1ccc(/C(N)=N/OC(=O)c2ccc([N+](=O)[O-])c(C)c2)cc1OC	13	49*	77	65*	46	71*	36*
Cc1cc(C)c(S(=O)(=O)N(CC(=O)N2CCCC2)C2CCCCC2)c(C)c1	-1	43*	94	40*	48	23	14
O=C1c2cccc3c([N+](=O)[O-])ccc(c23)C(=O)N1O	11	15	82	-21	46	.	.
N#CCC(=O)NCCCc1ccccc1	0	-6	98	-9	-1	.	.
CC(=O)N1C(=O)C2(C(C#N)=C(N)Oc3c2c(C)nn3-c2ccccc2)c2ccccc21 (configuration not stated)	9	33	115	28	36	.	.
COc1ccccc1NC(=O)Nc1nc(CC(=O)Nc2cc(F)ccc2F)cs1	14	12	103	17	34	.	.
CCOC(=O)CC(=O)CSc1nc2sc(C)cc2c(=O)n1Cc1ccco1	0	25	96	45*	37	19	.
Cc1nn(-c2ccccc2)c(Cl)c1/C=C/C(=O)c1ccccc1	2	46*	98	41*	-4	48*	40*
COc1ccc(NC(=S)N2CCCCCC2)cc1OC	12	-10	111	-9	-4	.	.
C=CC[C@]12CC=CC(=O)[C@@]1(O)O[C@H](c1ccc(OC)c(OC)c1)[C@H]2C	21	42*	134	50*	47	38*	43*
COC(=O)N1C(=O)[C@](c2ccccc2)(C2CCCCC2)N1C(=O)OC	12	43*	92	49*	49	32*	39*
CCCCNC(=S)Nc1ccc(SC(F)F)cc1	3	41*	100	53*	43	36*	30*
Cc1ccc(-c2cc(C(=O)N3CCN(c4ncccn4)CC3)c3ccccc3n2)cc1	5	44*	95	45*	30	22	11
NC(=O)NOCc1ccccc1	12	-11	94	-6	-3	.	.
NNc1nc2c(Cl)ccc(Cl)c2s1	1	53*	121	58*	47	58*	3
CCN(CC(=O)Nc1ccc(OC)cc1)C(=O)c1ccc([N+](=O)[O-])cc1	0	5	150	12	7	.	.
CC(C)(C)c1cnnn1-c1ccc(NC(=O)c2ccc(Br)o2)cc1	8	47*	94	47*	37	42*	39*
c1ccc(-c2nnc(-c3ccccn3)nc2NC2CCCCC2)cc1	5	67*	90	47*	17	36*	63*
SMILES	NLRP3 yeast inh	TIM10 inh	Yeast superoxide	tim10-1 inh	tim23-1 inh	tim10-1 conf	tim10 confirm
Cc1ccc(-n2nc(C)c(Sc3ccccc3[N+](=O)[O-])c2N)cc1	19	44*	107	44*	48	34*	33*
Cc1cc(C(=O)N/N=C/c2cccs2)n[nH]1	-3	-18	101	-20	-8	.	.
CCCCCNCC(=O)Nc1cccc(C(=O)Nc2cccc(C(F)(F)F)c2)c1	5	28	100	20	-1	.	.
NC(=O)c1ccc[n+](CC(=O)Nc2ccccc2C(=O)O)c1	18	7	94	18	9	.	.
CC1(C)Cc2c(sc3c2c(=O)n(-c2cccc(Cl)c2)c(=O)n3CC(N)=O)CO1	9	-12	102	-12	-14	.	.
CSc1cccc(N2CC(C(=O)NCCC3=CCCCC3)CC2=O)c1 (configuration not stated)	18	6	109	24	29	.	.
Cc1cc(C)c(C(=O)/C=C/c2ccc(C(C)C)cc2)c(=O)[nH]1	24	43*	118	49*	26	53*	37*
C=CCn1c(-c2cccs2)nc2ccccc21	26	-14	94	4	10	.	.
Cc1ccc(/C(N)=N/OC(=O)c2ccco2)cc1	13	52*	109	46*	38	34*	37*
COc1ccccc1/C=c1\sc2nc(-c3ccccc3OC)nn2c1=O	15	50*	105	49*	47	54*	24
CCN1/C(=C\C(=S)Nc2ccccc2)Sc2ccccc21	30	50*	92	45*	40	12	43*
O=C(Nc1ccc(Br)cc1)c1cccn1-c1ncc(C(F)(F)F)cc1Cl	17	52*	131	47*	47	43*	43*
CCN(CC)/C(Sc1ccccc1)=C(/C(Cl)=C(Cl)Cl)[N+](=O)[O-]	-11	42*	105	46*	39	33*	35*
O=C(CCCN1C(=O)/C(=C/c2cccc(Br)c2)SC1=S)Nc1cccnc1	18	21	105	37	25	.	.
Cc1nc(Nc2ccc(Cl)c(Cl)c2)sc1C(=O)Nc1ccccc1	38	53*	93	59*	36	32*	69*
O=C(CNC(=O)c1ccco1)OCC(=O)c1ccc([N+](=O)[O-])cc1	-11	-10	95	7	17	.	.
CC1CCCCN1C(=O)COC(=O)c1cc([N+](=O)[O-])ccc1N1CCOCC1 (configuration not stated)	9	-18	96	-24	-1	.	.
CN(C)CCCN(C(=O)c1cc(Cl)sc1Cl)c1nc2cc3c(cc2s1)OCO3	34	46*	103	63*	46	55*	34*
